Source: PubChem BioAssay AID1578 (Sanford-Burnham Center for Chemical Genomics, 2009)
Screen size: about 290,000 compounds; about 3,000 (1%) were called active. The full list was thinned out, with actives kept by preference. Values without a mark were called inactive. No stated cut-off is given here; in the data, active means inhibition mostly above about 36% (no sharp cut-off); inactive means mostly below about 34%.

Assay: NOD1 signaling inhibitors, primary screen, cell-based, luminescence, uHTS (AID 1578);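 further: HEK-293T reporter cells stimulated with the NOD1 agonist gamma-tri-DAP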
Settings: NOD1-driven NF-kB luciferase reporter cells, at 4 µM, active compounds read high

Which inhibition does the source give for C/C=C/Cn1c(SCc2ccccc2)nc2c1c(=O)[nH]c(=O)n2C here?
The inhibition was 35%.

With COC(=O)Cc1ccc(NC(=O)c2ccc(NC(=O)c3ccco3)cc2)cc1 as the molecule, how does the inhibition read?
The inhibition was -16%.

With CCOC(=O)C1=C(CC)Nc2ccccc2N=C1NC(=O)c1oc2ccccc2c1C as the molecule, how does the inhibition read?
The inhibition was 56.6% (active).

With Cc1ccc2[nH]cc(C(=O)CN3CCN(c4ccccn4)CC3)c2c1 as the molecule, how does the inhibition read?
Its inhibition is -23%.

Which inhibition does the source give for Cc1ccsc1/C=C/c1ccc2cccc(O)c2n1 here?
The inhibition was 63.2% (active).

Which inhibition does the source give for Cc1oc(-c2ccccc2Cl)nc1CN1CCCCC1CO (configuration not stated) here?
Its inhibition is -13.9%.

With CN(C)CCC1Sc2ccccc2Oc2ccccc21 (configuration not stated) as the molecule, how does the inhibition read?
The inhibition was -13.4%.

For COC(=O)C1CN(C(=O)COc2ccccc2)c2ccccc2O1 (configuration not stated), which inhibition is on record?
Its inhibition is 15.9%.

With CCOC(=O)N1CCN(C(=O)Cn2nc(C)c3sc4ccccc4c3c2=O)CC1 as the molecule, how does the inhibition read?
The inhibition was 53.1% (active).

Which inhibition does the source give for CC(C)(C)c1ccc(OCc2ccc(C(=O)NN)o2)cc1 here?
Its inhibition is -4.2%.

With COc1ccc(C(=O)/C=C/c2ccc(OC)c(O)c2)c(F)c1 as the molecule, how does the inhibition read?
The inhibition was 36.2%.

For CCOC(=O)NC1(C(F)(F)F)C(=O)N(Cc2ccccc2)C2=C1C(=O)CC(C)(C)C2 (configuration not stated), which inhibition is on record?
The inhibition was 0.2%.

For CC(C)CC(=O)N/N=C/c1c(N)n(C)c(=O)n(C)c1=O, which inhibition is on record?
The inhibition was -7.7%.

For CCOc1cccc(-c2cc(C(=O)Nc3ccon3)c3ccccc3n2)c1, which inhibition is on record?
Its inhibition is -14%.

Which inhibition does the source give for CCN(CC)CCCNC(=O)C1c2ccccc2C(=O)N(CCOC)C1c1ccc(F)cc1 (configuration not stated) here?
Its inhibition is -40.8%.

For O=C(NC(=O)c1ccccc1)Nc1ccccn1, which inhibition is on record?
The inhibition was 64.2% (active).

With CC(C)Cc1nc2sc3c(NCc4ccco4)ncnc3c2c2c1COC(C)(C)C2 as the molecule, how does the inhibition read?
The inhibition was -25.1%.

With CCOC(=O)c1cnc2ccc(OCC)cc2c1NCc1ccccc1 as the molecule, how does the inhibition read?
Its inhibition is -5.7%.

For CN(C)c1ccc(C2CC(=O)C=C(Nc3ccccc3N)C2)cc1 (configuration not stated), which inhibition is on record?
The inhibition was -11.3%.

Which inhibition does the source give for CCCc1cc(NCCCO)n2c(nc3ccccc32)c1C#N here?
The inhibition was -0.5%.

With O=C(CSCc1ccccc1)Nc1ccc(F)c(F)c1 as the molecule, how does the inhibition read?
The inhibition was -34.3%.

For CCOC(=O)c1ccc(NC(=S)N2CCN(CCNC3=CC(=O)CC(C)(C)C3)CC2)cc1, which inhibition is on record?
Its inhibition is -30.1%.

With COc1ccc(-c2cc(C(=O)N3CCN(S(=O)(=O)c4ccccc4)CC3)[nH]n2)cc1 as the molecule, how does the inhibition read?
The inhibition was 4.3%.

With Cc1coc2cc3oc(=O)c4c(c3cc12)CCCC4 as the molecule, how does the inhibition read?
Its inhibition is -30.5%.

For CC(C)C(NC(=O)c1ccc(F)cc1)C(=O)NCC1CCCO1 (configuration not stated), which inhibition is on record?
Its inhibition is -6.2%.

For O=C(c1ccco1)N(Cc1ccccc1)c1cccc([N+](=O)[O-])c1, which inhibition is on record?
Its inhibition is 24%.

With O=C(/C(N=Nc1cccc(C(F)(F)F)c1)=C(/O)c1cccs1)C(F)(F)F as the molecule, how does the inhibition read?
The inhibition was 58.5% (active).

With O=C(C[N+]1(CC#Cc2ccccc2)CCCCC1)c1ccccc1 as the molecule, how does the inhibition read?
The inhibition was 47.4% (active).

With O=C(N/N=C/c1c(F)cccc1Cl)C1CC1 as the molecule, how does the inhibition read?
The inhibition was -15.7%.

For C=CCOC(=O)c1sc(NC(=O)c2ccc(OC)cc2)nc1C, which inhibition is on record?
Its inhibition is -27.6%.

For COc1ccc(C(=O)NC(=S)NNC(=O)[C@H]2C[C@@H]2c2ccccc2)cc1OC, which inhibition is on record?
The inhibition was -2.6%.

With CC(C)(C)C1CCC(=NNC(=S)Nc2cccnc2)CC1 (configuration not stated) as the molecule, how does the inhibition read?
Its inhibition is -17.4%.

With Cc1ccc(SCC(=O)NCCN2C(=O)CSC2=O)c(C)c1 as the molecule, how does the inhibition read?
Its inhibition is -23.2%.

Which inhibition does the source give for C=CCNC(=S)N1CCC(C(=O)c2ccc(F)cc2)CC1 here?
The inhibition was -20.4%.

With CCN1CCN(C(=O)c2ccc(-c3nc4ccccc4s3)s2)CC1 as the molecule, how does the inhibition read?
Its inhibition is -43.4%.

Which inhibition does the source give for O=C(NCc1nnc(SCC(=O)N2CCCc3ccccc32)o1)c1ccco1 here?
The inhibition was -0.1%.

Which inhibition does the source give for Cc1ccc(OS(=O)(=O)c2c(C)nn(C)c2Cl)c(C)c1 here?
The inhibition was -19.4%.

Which inhibition does the source give for CCn1c(Cl)c(C=O)s/c1=N\S(=O)(=O)c1ccccc1 here?
The inhibition was 34% (active).

For O=C(CN1CCCN(S(=O)(=O)c2ccc(F)cc2)CC1)Nc1c(Cl)cccc1Cl, which inhibition is on record?
Its inhibition is -4.7%.

With CCOC(=O)CNC(=O)c1cc(-c2ccc3c(c2)OCCO3)oc1C as the molecule, how does the inhibition read?
The inhibition was -24%.

With CC(C)CC(C(=O)N1CCc2ccccc2C1)N1C(=O)c2ccccc2C1=O (configuration not stated) as the molecule, how does the inhibition read?
Its inhibition is 5.4%.

For Cc1cccc(C(=O)C2CCN(S(=O)(=O)c3cccc(C(=O)O)c3)CC2)c1, which inhibition is on record?
The inhibition was 12.2%.

Which inhibition does the source give for COc1ccc(C(=O)Oc2ccc(N(C)S(=O)(=O)c3ccccc3)cc2)cc1[N+](=O)[O-] here?
The inhibition was 8.9%.

For O=C(NNC1=NCCC1)c1ccc(Br)cc1, which inhibition is on record?
The inhibition was 6.7%.

For COc1ccc(C(C)=O)cc1CSc1ncccn1, which inhibition is on record?
Its inhibition is -32.9%.

With CCCCn1c(SCC(=O)Nc2cc(C(F)(F)F)ccc2Cl)nnc1C(CC)N(C)C (configuration not stated) as the molecule, how does the inhibition read?
Its inhibition is -47.6%.

With O=C(CCCc1ccccc1)c1ccc2c(c1)OCCO2 as the molecule, how does the inhibition read?
The inhibition was 54.9% (active).

Which inhibition does the source give for CCOc1ccc(NC(=O)Nc2ccc(NC(C)=O)cc2)cc1 here?
Its inhibition is -22.3%.

Which inhibition does the source give for CN(C)c1ccc(/C=C2/SC(=O)N(CCN=C3NS(=O)(=O)c4ccccc43)C2=O)cc1 here?
Its inhibition is -8.3%.

For COc1c(OC)c(O)c2c(=O)cc(-c3c(O)cccc3O)oc2c1OC, which inhibition is on record?
Its inhibition is 2.2%.

For CC(C)(C)c1nc2cc(Cl)c([N+](=O)[O-])cc2o1, which inhibition is on record?
The inhibition was -22.4%.

Which inhibition does the source give for Cc1oc2ccc(O)c(CN3CCOCC3)c2c1C(=O)c1ccc(Cl)cc1 here?
Its inhibition is 27.5%.

With Cc1nn(C)cc1/C=N\NC(=O)Cc1ccc([N+](=O)[O-])cc1 as the molecule, how does the inhibition read?
Its inhibition is -27.7%.

With CCOc1ccc2c(c1)C(C)=CC(C)(C)N2S(=O)(=O)c1ccc(NC(C)=O)cc1 as the molecule, how does the inhibition read?
The inhibition was 74.1% (active).

Which inhibition does the source give for COC(=O)c1oc2ccccc2c1-n1cccc1 here?
Its inhibition is -6%.

With Oc1cccc(Nc2ncnc3ccccc23)c1 as the molecule, how does the inhibition read?
The inhibition was 56% (active).

For Cc1ccc(Sc2ccc(/C=N/O)cc2[N+](=O)[O-])cc1, which inhibition is on record?
Its inhibition is 54.4% (active).

For COc1ccc(/C=C2\SC(=O)N(CCNC(=O)Cc3coc4cc(OC)ccc34)C2=O)cc1, which inhibition is on record?
The inhibition was -10.8%.

Which inhibition does the source give for CC(C)(C)S(=O)(=O)/C(C#N)=N/Nc1ccc(C#N)cc1 here?
The inhibition was -38.5%.

Which inhibition does the source give for COc1cc(C(=O)NC2CC(C)(C)NC(C)(C)C2)cc(OC)c1OC here?
The inhibition was -31.3%.

For Cc1cc(C)n(Cc2ccc(Cl)c(Cl)c2)c(=O)c1S(=O)(=O)c1ccccc1, which inhibition is on record?
The inhibition was 5.3%.

With Cc1cccc(NC(=S)Nc2ccccn2)c1 as the molecule, how does the inhibition read?
Its inhibition is -0.2%.

Which inhibition does the source give for O=C(O)CCCC(=O)Nc1ccc(N=Nc2ccccc2)cc1 here?
Its inhibition is -13.6%.

With COCCCNC(=S)N1CCN(S(C)(=O)=O)CC1 as the molecule, how does the inhibition read?
The inhibition was -18.9%.

For CS(=O)(=O)n1nc(-c2ccccc2)nc1NCc1ccco1, which inhibition is on record?
Its inhibition is 57.3% (active).

Which inhibition does the source give for Cc1ccc(CNc2nc(N)c([N+](=O)[O-])c(NCc3ccccc3)n2)cc1 here?
Its inhibition is 0.5%.

Which inhibition does the source give for CCc1ccc(C2c3[nH]c4ccccc4c3CCN2C(=O)c2cc(C)nn2C)cc1 (configuration not stated) here?
The inhibition was -25.9%.

Which inhibition does the source give for O=C(O)c1ccc(NS(=O)(=O)c2cccc(C(=O)Nc3ccc(Br)cc3)c2)cc1 here?
The inhibition was -13.1%.

With O=C(/C=C/c1ccc(F)cc1)NC(=S)NC1CCCCC1 as the molecule, how does the inhibition read?
Its inhibition is 36.3% (active).

Which inhibition does the source give for COc1ccccc1-c1cn[nH]c1-c1ccc(OCc2ccccc2F)cc1O here?
The inhibition was 0%.

Which inhibition does the source give for O=C(/C=C/c1ccccc1)Nc1ccc2c(c1)OCCO2 here?
Its inhibition is -2.7%.

Which inhibition does the source give for N#Cc1nc(Cc2ccccc2)oc1NCc1ccccc1Cl here?
The inhibition was 57% (active).

Which inhibition does the source give for Cc1ccc(C(=O)NC(C(=O)Nc2ccccc2)c2ccccc2)cc1 (configuration not stated) here?
Its inhibition is -3.5%.

Which inhibition does the source give for NC(=O)C1CCN(c2ccc(S(=O)(=O)N3CCCCC3)cn2)CC1 here?
Its inhibition is -25.2%.

With O=C(CSc1cccc2cccnc12)N/N=C/c1ccncc1 as the molecule, how does the inhibition read?
Its inhibition is -32.7%.

For O=C1c2ccccc2C(=O)c2c1cccc2-n1nnc2ccccc21, which inhibition is on record?
Its inhibition is 3.1%.

Which inhibition does the source give for Cc1ccc(NC(=O)c2ccc(Nc3c([N+](=O)[O-])cc([N+](=O)[O-])cc3[N+](=O)[O-])cc2)cc1 here?
The inhibition was 4.8%.

Which inhibition does the source give for Cc1nn(C)cc1CN(C)Cc1c(C(=O)N(C)Cc2ccccc2)nc2ccccn12 here?
The inhibition was -20.3%.

Which inhibition does the source give for COc1ccc(/C=C2\SC(=O)N(CCNC(=O)Cc3coc4cc(C)ccc34)C2=O)cc1OC here?
Its inhibition is -2.7%.

With Cc1[nH]n(-c2cccc3ccccc23)c(=O)c1/C=N/NC(=O)c1cccc([N+](=O)[O-])c1 as the molecule, how does the inhibition read?
The inhibition was -8.2%.

With CCN(CC)C(=O)CSc1nc2ccccc2c(=O)n1OC(C)C as the molecule, how does the inhibition read?
Its inhibition is 8%.

For O=C1NC(=S)S/C1=C/c1ccc(N2CCOCC2)o1, which inhibition is on record?
The inhibition was 27.5%.

Which inhibition does the source give for CCC(C)(C)c1ccc(OCC(=O)N(C)C)c(C(C)(C)CC)c1 here?
Its inhibition is 26.1%.

Which inhibition does the source give for Cc1ccc2nc(SCc3ccccc3)c(C=O)c(=O)n2c1 here?
Its inhibition is -41.8%.

With Nc1c(-c2ccccc2)c(CSc2nc3ccccc3[nH]2)nn1-c1cccc(Cl)c1 as the molecule, how does the inhibition read?
Its inhibition is 79.7% (active).

Which inhibition does the source give for Cc1ccc(-c2nc(NCc3ccco3)n(S(C)(=O)=O)n2)cc1 here?
Its inhibition is -21.9%.

For CCc1c(C)nc2ncnn2c1NCCc1ccccc1, which inhibition is on record?
Its inhibition is 24%.

For Cc1nc(SCCOc2ccc(F)cc2)c2ccccc2n1, which inhibition is on record?
Its inhibition is -33.3%.

Which inhibition does the source give for COc1ccc(-c2cn[nH]c2-c2ccc(OCc3ccccc3)cc2O)cc1OC here?
Its inhibition is 28.5%.

For O=C(CCCN1C(=O)S/C(=C/C=C/c2ccccc2)C1=O)Nc1ccc(C(=O)O)cc1, which inhibition is on record?
The inhibition was -38%.

For Cc1cc(C(=O)Nc2ccccn2)cs1, which inhibition is on record?
The inhibition was -53.4%.

For CC(C)C(=O)Nc1cccc(C(=O)Nc2ccccc2C(=O)O)c1, which inhibition is on record?
The inhibition was -0.4%.
